We go through 64 compounds from PubChem BioAssay AID1626 (SRMLSC, 2009).

The whole screen tested about 220,000 compounds, of which about 2,000 (0.91%) were called active. About 2% were inconclusive and are not listed. A selection follows. Results with a measured potency or affinity are listed apart. Values without a mark were called inactive. Rule as the data show it: inconclusive = inhibition above about 80% without an active follow-up result; inactive = below that; test concentration not stated here.

The experiment in a line: M. tuberculosis H37Rv growth inhibitors, H37Rv strain (AID 1626).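 Also: bacteria incubated seven days before Alamar blue readout; 0% = bacteria only wells and 100% = bacteria with antibiotic wells.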 As to conditions: hits give high values, concentration not given here.
In the case of `Cc1ccc(Nc2nc(N)c([N+](=O)[O-])c(N3CCC(C)CC3)n2)cc1C`, the inhibition was 10.8%.

`O=c1cc(NCc2ccccc2)nc2ccccn12`: the inhibition is 4.08%.

For the compound `Cn1ccnc1SCC(=O)Nc1ccc2ccccc2c1`, the inhibition is 11.1%.

For `O=C(CSc1ccccn1)Nc1ccc2c(c1)C(=O)c1ccccc1C2=O`, the inhibition is 2.78%.

For the compound `CC(=O)Nc1ccc(NC(=O)CSc2ccccn2)cc1`, the inhibition is 7.17%.

For the compound `COc1cccc(NC(=O)CSc2ccccn2)c1`, the inhibition is -1.36%.

Regarding `COc1ccc(NC(=O)CSc2ccccn2)cc1`, the inhibition was 7.31%.

For `O=C(CSc1ccccn1)Nc1ccc(NC(=O)CSc2ccccn2)cc1`, the inhibition is -2.88%.

Turning to `O=C(CSc1ccccc1)Nc1ccncc1`, the inhibition was 0.82%.

On to `COc1ccc(NC(=O)CSc2ccccn2)cc1OC`, for which the inhibition is -4.19%.

As to `O=C(NCc1ccccn1)/C(=N/O)c1ccccc1`, the inhibition is 1.57%.

For the compound `COc1ccc(N2C(=O)NC(NC(=O)c3cccnc3)(C(F)(F)F)C2=O)cc1` (centres undefined), the inhibition was -4.91%.

With `Cc1nccc(-c2cc(-c3ccc(Cl)cc3Cl)no2)n1`, the inhibition was 0.59%.

As to `Cc1onc(-c2ccccc2)c1C(=O)NNC(=S)NC(=O)/C=C/c1cccs1`, the inhibition was 5.26%.

As for `O=C(N/N=C/c1cc([N+](=O)[O-])ccc1O)C1CC1`, the inhibition is 9.15%.

As for `Cc1nn(-c2ccc(F)cc2)c2sc(C(=O)OC3CCOC3=O)cc12` (centres undefined), the inhibition is -1.05%.

As for `Cc1ccc(S(=O)(=O)Nc2ccc3c(c2)nc(C)n3C)cc1`, the inhibition was 2.7%.

As for `COc1ccc(/C=C2\Cc3ccccc3C2=O)cc1OC`, the inhibition was 4.06%.

For the compound `O=C1/C(=C/c2cccs2)COc2ccccc21`, the inhibition was 4.75%.

Turning to `COc1ccc(/C=C2/CCc3ccccc3C2=O)cc1OC`, the inhibition is 5.56%.

For the compound `COc1cc(/C=C2/CC/C(=C/c3ccc(O)c(OC)c3)C2=O)ccc1O`, the inhibition is -0.8%.

`COc1cc(/C=C2\COC/C(=C\c3cc(OC)c(OC)c(OC)c3)C2=O)cc(OC)c1OC`: the inhibition was 21.1%.

On to `CNc1ccc(/C=C2\COc3ccccc3C2=O)cc1[N+](=O)[O-]`, for which the inhibition was 10.8%.

In the case of `CCC(C)NC(=O)CSc1nc2ccccc2c(=O)n1CCCC(=O)NCC1CCCO1` (centres undefined), the inhibition was -0.9%.

For `Cc1nn(Cc2ccccc2)c(Cl)c1C(=O)OCC#N`, the inhibition was 2.96%.

Turning to `Cc1cccc(NC(=O)CSc2ccc(C(N)=O)cc2[N+](=O)[O-])c1C`, the inhibition was -7.31%.

As for `O=C(O)CCC(=O)Nc1ccccc1C(=O)NCc1ccco1`, the inhibition is -1.28%.

Turning to `Cc1ccc(NC(=S)N/N=C2/CCCCc3ccccc32)cc1`, the inhibition was -0.29%.

On to `COc1ccc2nc(NC(=O)CSc3nnc(-c4ccoc4C)n3C)sc2c1`, for which the inhibition was 0.74%.

As for `COCCOC(=O)c1c(NC(=O)CN2CCc3ccccc32)sc(C(N)=O)c1C`, the inhibition was 6.77%.

On to `CCn1cc(C(=O)O)c(=O)c2cnc(N3CCN(C(=S)Nc4ccccc4C(F)(F)F)CC3)nc21`, for which the inhibition is -8%.

For the compound `O=C(O)C(Cc1c[nH]c2ccccc12)N1Cc2ccccc2C1=O` (centres undefined), the inhibition was -8.14%.

Regarding `CC(C)CNC(=O)NC1C(NC(=O)NCC(C)C)N(C)C(=O)N1C` (centres undefined), the inhibition is -2.11%.

On to `O=C(Nc1ccc(N2CCOCC2)cc1)c1cc2c(s1)CCCC2`, for which the inhibition was -7.27%.

`COc1ccc2nc(N=Nc3c(O)ccc4ccccc34)sc2c1`: the inhibition is 13.7%.

In the case of `COc1ccc2nc(/N=C\N(C)C)sc2c1`, the inhibition was 5.98%.

Regarding `CC(C)(C)C(=O)NNC(=O)c1cc2sccc2s1`, the inhibition is 13.2%.

`CCCS/C(N)=N/N=C/c1ccccc1O`: the inhibition is 4.15%.

As to `CCOc1ccccc1C(=O)N1CCN(C(c2ccccc2)c2ccccc2)CC1`, the inhibition was 0.97%.

Consider `CC(=O)c1ccccc1OCC(O)CN1CCN(CCN2C(=O)c3cccc4cccc(c34)C2=O)CC1` (centres undefined), for which the inhibition was 39.8%.

For the compound `CC1=CC(=O)N(c2ccc(C)cc2)C1c1ccc(Cl)cc1` (centres undefined), the inhibition was 11.2%.

On to `Cc1ccc2c(c1)c1c(n2CC(O)CNC(C)(C)C)CCCC1` (centres undefined), for which the inhibition is 3.21%.

With `Cc1ccc2c(c1)c1c(n2CC(O)CNC2CCCC2)CCCC1` (centres undefined), the inhibition was 27.5%.

On to `COc1ccc(OC)c(NC(=O)CCc2c[nH]c3ccccc23)c1`, for which the inhibition is 11.6%.

Take `COc1ccc(-c2nnc(NC(=O)C(C)C)o2)cc1`: the inhibition was 28.3%.

As to `Cc1ccc(NC(=O)Nc2nnc(-c3ccccc3)o2)cc1`, the inhibition was 3.09%.

Take `Cc1ccccc1C(=O)Nc1nnc(-c2cccnc2)o1`: the inhibition is 20.8%.

With `Cc1ccccc1C(=O)Nc1nnc(-c2ccncc2)o1`, the inhibition was 1.04%.

As for `COc1ccc(-c2nnc(NC(=O)C3CC3)o2)cc1`, the inhibition was 14.1%.

With `COc1ccc(Oc2ccc(NC(=O)c3ccccc3C)cc2)cc1`, the inhibition is 9.33%.

Take `CCSc1nnc(-c2ccc(OC)cc2)o1`: the inhibition was 10.5%.

As for `COc1ccc(NC(=O)c2cc(Cl)ccc2Cl)c([N+](=O)[O-])c1`, the inhibition was 0.17%.

For the compound `O=C(N/N=C/c1ccc2c(c1)OCO2)c1cc(-c2ccccc2Cl)nc2ccccc12`, the inhibition was 4.7%.

Regarding `CSc1ccc(/C=C/C(=O)OCC(=O)NC(C)C)cc1`, the inhibition is 0.59%.

For the compound `O=C(Nc1ccccc1)NC1CCN(Cc2ccccc2)CC1`, the inhibition is -1.63%.

Regarding `O=C(Cn1c(=O)n(CC2CCCO2)c(=O)c2ccccc21)c1ccccc1` (centres undefined), the inhibition was 1.39%.

`O=C(CCCSc1nc2sc3c(c2c(=O)[nH]1)CCC3)NCCO`: the inhibition is -2.38%.

Take `O=C(NNC(=O)c1cccnc1)Nc1ccc(Cl)c(Cl)c1`: the inhibition is -1.69%.

As for `C=CCn1c(SCn2nnc3ccccc3c2=O)nc2scc(-c3cccs3)c2c1=O`, the inhibition is -6.52%.

For the compound `COc1cc(CCC(O)CC(=O)CCc2ccccc2)ccc1O` (centres undefined), the inhibition is -13%.

In the case of `O=C(Nc1nnc(-c2cccnc2)o1)c1cccc([N+](=O)[O-])c1`, the inhibition is 74.6%.

Turning to `O=C(Nc1nn[nH]n1)c1cccc([N+](=O)[O-])c1`, the inhibition is 2.86%.

With `COc1ccc(-c2nnc(-c3ccc(OCC(C)C)cc3)o2)cc1`, the inhibition is -2.52%.

In the case of `CCOC(=O)CNC(=O)Nc1nnc(-c2ccc(OCC)cc2)o1`, the inhibition is -3.79%.
